Source: PubChem BioAssay (National Center for Advancing Translational Sciences (NCATS))
KB-V1 MDR tox = kills drug-selected multidrug resistant KB-V1 cells; KB-V1 MDR cells viability, CellTiter-Glo, 72 h; Potency, µM (titrated, usually from 46.1 µM), most hits filed as cytotoxic; 400,000 compounds, 3.4% hits; AID 1347076; note: potency is the fitted concentration of half-maximal effect; nearly all actives have a fitted effect of over 60% in size
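qHTS viability screen in drug-selected KB-V1 MDR cells: 72 h compound treatment at 37 degrees C, ATP luminescence end point.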
IL1B secr inh = inhibitors of inflammasome signaling (IL-1 beta secretion) | 360,000 compounds, 4.7% hits | THP-1 LPS/ATP IL-1B secretion, AlphaLISA, 16 h; stronger effect = lower value | AID 743279 | activity change, % at 57.5 µM; in the data active = activity change below about -50%; inconclusive = mostly about -30% to -49%
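Secreted IL-1B measured by AlphaLISA bead assay after 16 h compound exposure of THP-1 cells; compounds (final up to 57.5 uM) added 1 h before LPS (250 ng/mL) and ATP (1.25 mM) stimulation; lower signal means less secretion.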
KB-3-1 tox = kills parental KB-3-1 adenocarcinoma cells; 400,000 compounds, 1.4% hits; KB-3-1 viability, CellTiter-Glo ATP luminescence, 72 h; Potency, µM (titrated, usually from 46.1 µM), usual class: cytotoxic; note: potency is the fitted concentration of half-maximal effect; nearly all actives have a fitted effect of over 60% in size
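Parental KB-3-1 viability, qHTS format: 72 h compound exposure, 37 °C; CellTiter-Glo; media-only wells and DMSO plates as controls; concentration-effect fits on corrected data.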
HT1080 IDH1KD tx = toxicity to HT-1080 IDH1 knockdown cells (counter line) | HT-1080 IDH1 knockdown viability, ATP luminescence, 48 h | Potency, µM (highest dose often 46.1 µM), for the others: at the top dose activity, negative = toxicity, hits mostly cytotoxic | 360,000 compounds, 2% hits | AID 686971;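 note: potency is the fitted concentration of half-maximal effect; 0% = DMSO wells and -100% = cell-free medium wells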
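After a 2 h attachment period, IDH1KD HT-1080 cells took pin-transferred compound for 48 h at 37 °C; ATP-based luminescence after 10 min room-temperature reagent incubation reported viability.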
HT1080-NT tox = kills 2HG-producing HT-1080-NT fibrosarcoma cells | Potency, µM (series often up to 46.1 µM), for the others: top-dose activity, negative = less viability, most hits filed as cytotoxic | AID 686970 | HT-1080-NT fibrosarcoma viability, CellTiter-Glo ATP luminescence, 48 h | 360,000 compounds, 1.6% hits;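 note: NT is the 2HG producing partner of a matched IDH1 knockdown line; potency is the fitted concentration of half-maximal effect; 0% = DMSO-treated cells and -100% = media-only wells without cells; nearly all actives have a fitted effect of over 55% in size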
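A 48-hour cytotoxicity screen used HT-1080-NT cells plated 2 hours before compound delivery. ATP-based CellTiter-Glo luminescence measured viability, normalized to DMSO and no-cell controls.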
Starred values were filed as active, the others as inactive. Rows were chosen to be rich in hits. Some 8.8% of all compounds tested hit in one or more screens of this group. Unless noted, calls come from the whole dose curve; as a rule, active = well fitted curve in the direction sought with a large enough effect; inconclusive = small, poorly fitted or top-dose-only effect, or another doubt; inactive = no such curve, though single readings can be large; an effect the other way counts as inactive or inconclusive. Unless noted, % is set by controls: 0 for no effect and ±100 for the full control effect.

`COC(=O)c1ccc(CN2CCCC(CO)(Cc3ccc(F)cc3F)C2)cc1` (stereo not drawn) gave KB-V1 MDR tox inactive, IL1B secr inh 6, KB-3-1 tox inactive, HT1080 IDH1KD tx -5% and HT1080-NT tox -9%.
`Cc1cccc(S(=O)(=O)N(C)C[C@@H]2OCc3cn(nn3)CCCC(=O)N([C@H](C)CO)C[C@H]2C)c1` gave KB-V1 MDR tox inactive, IL1B secr inh 14, KB-3-1 tox inactive, HT1080 IDH1KD tx 2% and HT1080-NT tox 10%.
Screening Cc1cccc(/C=C\c2nc3ccccc3c(=O)[nH]2)c1 returned KB-V1 MDR tox inconclusive, IL1B secr inh -4, KB-3-1 tox 15µM*, HT1080 IDH1KD tx 5.8µM* and HT1080-NT tox inconclusive.
C/C(=N\NC(=O)C(c1ccccc1)c1ccccc1)c1ccc(O)cc1 was read as KB-V1 MDR tox inactive, IL1B secr inh -2, KB-3-1 tox inactive, HT1080 IDH1KD tx -4% and HT1080-NT tox -4%.
For CN(C)CCC(=O)C(Cc1ccccc1)c1ccccc1 (stereo not drawn) the results were KB-V1 MDR tox inconclusive, IL1B secr inh -99*, KB-3-1 tox inactive, HT1080 IDH1KD tx inconclusive and HT1080-NT tox -39%.
Screening CCn1[nH]c(=O)c(=Nc2c(C)n(C)n(-c3ccccc3)c2=O)cc1-c1ccc(Cl)cc1 returned KB-V1 MDR tox inactive, IL1B secr inh -52*, KB-3-1 tox inactive, HT1080 IDH1KD tx -16% and HT1080-NT tox -13%.
Screening Cc1cccc(NC(=O)COc2cccc3c2CCN(Cc2ccccc2)C3=O)c1C returned KB-V1 MDR tox 9.2µM*, IL1B secr inh inconclusive, KB-3-1 tox inactive, HT1080 IDH1KD tx 3% and HT1080-NT tox 4%.
CCOC(=O)Cc1csc(NC(=O)CCc2ccccc2)n1 was read as KB-V1 MDR tox inactive, IL1B secr inh 42, KB-3-1 tox inactive, HT1080 IDH1KD tx 1% and HT1080-NT tox 4%.
`CCOCCCn1c(=O)c(NC(=O)c2ccc(OCC)cc2)c2n(c1=S)CCCCC2` gave KB-V1 MDR tox 8.2µM*, IL1B secr inh 19, KB-3-1 tox inactive, HT1080 IDH1KD tx 0% and HT1080-NT tox 2%.
`Cc1ccc(C)c(Nc2cc(C(=O)NCc3cccnc3)c3ccccc3n2)c1` gave KB-V1 MDR tox inactive, IL1B secr inh -73*, KB-3-1 tox inactive, HT1080 IDH1KD tx -24% and HT1080-NT tox -18%.
Screening O=C1C2CC=CCC2C(=O)N1c1ccc(NCCc2ccc(O)cc2)c([N+](=O)[O-])c1 (stereo not drawn) returned KB-V1 MDR tox inconclusive, IL1B secr inh -83*, KB-3-1 tox inactive, HT1080 IDH1KD tx -26% and HT1080-NT tox -29%.
`CC(=O)N1c2ccc(S(=O)(=O)N3CCCCCC3)cc2CC1C(=O)NCc1ccccc1F` (stereo not drawn) gave KB-V1 MDR tox inactive and KB-3-1 tox inactive.
`COc1cc(OC)c(NC(=O)Cn2cnc3c(nc4n3CCCCC4)c2=O)cc1Cl` gave KB-V1 MDR tox inactive and KB-3-1 tox inactive.
For Oc1ccc(-c2nc(-c3ccc(O)c(O)c3)cs2)cc1 the results were KB-V1 MDR tox 2.1µM*, IL1B secr inh 0, KB-3-1 tox 0.52µM*, HT1080 IDH1KD tx inconclusive and HT1080-NT tox inconclusive.
O=C(c1cccs1)N(Cc1cccc(Cl)c1)C1CCS(=O)(=O)C1 (stereo not drawn) was read as KB-V1 MDR tox 15µM*, IL1B secr inh 18, KB-3-1 tox inactive, HT1080 IDH1KD tx 2% and HT1080-NT tox 7%.
For Oc1ccc2ccccc2c1CN1CCCCC1 the results were KB-V1 MDR tox inactive, IL1B secr inh 13, KB-3-1 tox inconclusive, HT1080 IDH1KD tx 0% and HT1080-NT tox -2%.
`CCC(C)c1ccc(Nc2ncccc2C#N)cc1` (stereo not drawn) gave KB-V1 MDR tox inactive, IL1B secr inh 0, KB-3-1 tox inactive, HT1080 IDH1KD tx -13% and HT1080-NT tox -5%.
`CN(C)c1ccc(/C=N/NC(=O)CN(c2cccc(Cl)c2)S(C)(=O)=O)cc1Br` gave KB-V1 MDR tox inactive, IL1B secr inh -50*, KB-3-1 tox inactive, HT1080 IDH1KD tx inconclusive and HT1080-NT tox inconclusive.
Cc1cc(C)c(NC(=O)c2cccc3c2C(=O)N(C2CCCCC2)C3)c(C)c1 was read as KB-V1 MDR tox inconclusive, IL1B secr inh 0, KB-3-1 tox 21µM*, HT1080 IDH1KD tx -3% and HT1080-NT tox 10%.
Screening COc1c(/C=N/Nc2ccc(C(=O)O)cc2)c(CCN(C)C(C)=O)cc2c1OCO2 returned KB-V1 MDR tox inactive, IL1B secr inh -5, KB-3-1 tox inactive, HT1080 IDH1KD tx -2% and HT1080-NT tox 12%.
`CCC(=O)N/N=C(\C)CC(=O)Nc1ccc2c(c1)OCCO2` gave KB-V1 MDR tox inactive, IL1B secr inh -14, KB-3-1 tox inactive, HT1080 IDH1KD tx 12% and HT1080-NT tox 1%.
Screening CCN(CC)c1ccc(/C=N/N2CCN(Cc3cccc4ccccc34)CC2)c(O)c1 returned KB-V1 MDR tox 16µM*, IL1B secr inh -23, KB-3-1 tox inactive, HT1080 IDH1KD tx -15% and HT1080-NT tox 0%.
For O=[N+]([O-])c1cc(CN2CCN(c3cccc(C(F)(F)F)c3)CC2)c2cccnc2c1O the results were KB-V1 MDR tox inconclusive, IL1B secr inh 108, KB-3-1 tox 3.7µM*, HT1080 IDH1KD tx inconclusive and HT1080-NT tox inconclusive.
Screening COc1cccc(C(=O)Nc2ccc(Cl)c(-c3nc4ccccc4[nH]3)c2)c1 returned KB-V1 MDR tox inactive and KB-3-1 tox inconclusive.
Screening O=C(NCc1ccco1)c1ccc2nccnc2c1 returned KB-V1 MDR tox inactive, IL1B secr inh 0, KB-3-1 tox inactive, HT1080 IDH1KD tx 22% and HT1080-NT tox 18%.
`CN(CC(=O)NC(=O)Nc1ccccc1F)Cc1ccccc1F` gave IL1B secr inh 0, HT1080 IDH1KD tx 4% and HT1080-NT tox 13%.
COc1ccc(C2=C(N3CCN(c4cc(C)ccc4C)CC3)c3ccccc3C2=O)cc1 was read as KB-V1 MDR tox inactive and KB-3-1 tox inactive.
Screening Cc1ccc(S(=O)(=O)NCC2(c3ccccc3)CCN(C)CC2)cc1 returned KB-V1 MDR tox inactive, IL1B secr inh -66*, KB-3-1 tox inactive, HT1080 IDH1KD tx -23% and HT1080-NT tox -2%.
